Measured values published in PubChem BioAssay (NCATS).
Results filed as inconclusive are left out. Calls of active or inactive are those of the source. Calls come from the whole dose curve; as a rule, active = well fitted curve in the direction sought with a large enough effect; inconclusive = small, poorly fitted or top-dose-only effect, or another doubt; inactive = no such curve, though single readings can be large; an effect the other way counts as inactive or inconclusive. Where a SMILES comes first, the peptide text is derived from it. The star is where a group is joined. Cbz = O=C(OCc1ccccc1)*; CH2Cl = ClC*

How the values were obtained:
[1] = target: Glutathione peroxidase 1 (Homo sapiens) (UniProt P07203); test: Primary qHTS Assay for Inhibitors of Recombinant Selenoprotein Glutathione Peroxidase 1 (GPX1) (AID 1845191); note: nearly all actives have a fitted effect of over 65% in size; note: potency is the fitted concentration of half-maximal effect
Procedure, shortened: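 Recombinant GPX1 (10 nM final) was preincubated with compound for 30 min at room temperature, then reacted with 1 mM GSH, 0.5 mM CHP, 0.5 mM NADPH and 100 nM glutathione reductase; NADPH fluorescence (340/450 nm) was read at 0 and 15 min.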

[2] = target: Phospholipid hydroperoxide glutathione peroxidase GPX4 (Homo sapiens) (UniProt P36969); test: Primary qHTS Assay for Inhibitors of Recombinant Selenoprotein Glutathione Peroxidase 4 (GPX4) (AID 1845192); note: nearly all actives have a fitted effect of over 65% in size; note: potency is the fitted concentration of half-maximal effect
Procedure, shortened: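 GR-coupled readout: 100 nM GR, 1 mM GSH, 0.5 mM NADPH; NADPH fluorescence (ex 340/em 450 nm) read at t=0 and after 15 min RT. GPX4 200 nM, preincubated 30 min with compound; substrate 0.5 mM CHP.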

[3] = target: Luciferin 4-monooxygenase (Photinus pyralis) (UniProt P08659); test: Primary firefly luciferase (FLuc) qHTS assay for identification of artifact compounds. (AID 1845220); note: nearly all actives have a fitted effect of over 60% in size
Procedure, shortened: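 Reaction readout was CCD-imaged luminescence, taken 5 min after adding 10 nM purified firefly enzyme to compound-treated wells holding 10 uM luciferin and ATP in pH 7.6 buffer.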

[4] = Primary fluorescence-based thiol-reactive (MSTI) qHTS assay for identification of artifact compounds. (AID 1845221); note: nearly all actives have a fitted effect of over 65% in size; note: potency is the fitted concentration of half-maximal effect
Procedure, shortened: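 Curve-fitted percent inhibition (4-parameter Hill) derived from fluorescence, Ex 525/Em 598 nm, scaled with Acetyl-MSTI and MSTI; 1 h incubation at room temperature.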

[5] = system: Nanoluciferase (engineered Oplophorus gracilirostris luciferase); test: Primary Nanoluciferase (NLuc) qHTS assay for identification of artifact compounds. (AID 1845222);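 note: NLuc secreted into diluted conditioned medium of S16 cells; series mostly up to about 54 µM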
Procedure, shortened: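 Concentration-response data were obtained by luminescence after 5 min with Nano-Glo substrate at 1:100. The enzyme was diluted S16 NLuc-expressing cell medium, preincubated with compound for 15 min at RT. Curves were fitted with a 4-parameter Hill model.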

[6] = Primary redox qHTS assay for identification of artifact compounds. (AID 1845223)
Procedure, shortened: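 Amplex Red (25 uM) and HRP (250 mU/mL) in HBSS, with compounds for 15 min, then 250 uM DTT for 30 min, room temperature, dark. Fluorescence 525/598 nm read; normalized to DMSO and 10 uM DA3003; Hill fit.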

Measured: Potency

Glutathione peroxidase 1 (Homo sapiens), sequence (P07203 whole entry, looked up): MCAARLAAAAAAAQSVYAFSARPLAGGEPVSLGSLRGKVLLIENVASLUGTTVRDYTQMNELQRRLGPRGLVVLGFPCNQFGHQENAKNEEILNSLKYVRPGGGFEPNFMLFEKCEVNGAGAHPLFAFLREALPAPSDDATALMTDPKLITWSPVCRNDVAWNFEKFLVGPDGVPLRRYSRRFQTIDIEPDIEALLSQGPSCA
Phospholipid hydroperoxide glutathione peroxidase GPX4 (Homo sapiens), sequence (P36969 whole entry, looked up): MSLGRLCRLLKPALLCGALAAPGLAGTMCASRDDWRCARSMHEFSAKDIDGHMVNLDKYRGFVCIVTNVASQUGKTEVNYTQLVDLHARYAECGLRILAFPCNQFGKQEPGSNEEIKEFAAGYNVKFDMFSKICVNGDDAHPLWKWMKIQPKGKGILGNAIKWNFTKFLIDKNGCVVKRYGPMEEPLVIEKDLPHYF

COc1cc(N2CCOCC2)ccc1NC(=O)c1csc(-c2cccnc2)n1
active: [4] 2.38 µM
inactive: [1] | [2] | [3] | [5] | [6]

FC(F)(F)c1ccccc1-c1cc(C(F)(F)F)c2nc(C3=NOC4(CCCCC4)C3)[nH]c2c1
inactive: [1] | [2] | [3] | [4] | [5] | [6]

CCC(C)C(=O)O[C@H]1[C@@H](OC(=O)c2ccoc2)C[C@](C)(O)[C@]23OC(C)(C)[C@H](C[C@H](OC(=O)c4ccoc4)[C@]12COC(C)=O)[C@H]3OC(C)=O (some centres not stated)
inactive: [1] | [2] | [3] | [4] | [5] | [6]

COc1nc2ccc(Br)cc2cc1[C@@H](c1ccccc1)[C@@](O)(CCN(C)C)c1cccc2ccccc12
inactive: [1] | [2] | [3] | [4] | [6]

CC(C)C[C@H](NC(=O)CNC(=O)OCc1ccccc1)C(=O)N[C@@H](Cc1ccccc1)C(=O)CCl (Cbz-Gly-Leu-Phe-CH2Cl)
inactive: [1] | [2] | [3] | [4] | [6]

CC(=O)OC1C(O)CC2(C)C(CCC3(C)C2CC=C2C4C5(CCC(CO[C@@H]6O[C@H](CO)[C@@H](O)[C@H](O)[C@H]6O)(OC5=O)C4(C)O)C(O)CC23C)C1(C)C (some centres not stated)
inactive: [1] | [2] | [3] | [5]

O=c1[nH]c2cccc(N3CCN(Cc4ccc(-c5ccccc5)cc4)CC3)c2o1
inactive: [1] | [2] | [3] | [4] | [6]

COc1ccc(CNc2nc(N(CCO)CCO)nc3c2ncn3C(C)C)cc1
inactive: [1] | [2] | [3] | [5]

C[C@@H]1C[C@H](C)CN(CCC(=O)Nc2ccc(Br)cc2)C1
inactive: [1] | [2] | [3] | [4] | [6]

CC(=O)OC[C@]12[C@H](OC(C)=O)C(=O)[C@@H]3[C@@H](O)[C@@]14O[C@@]3(C)COC(=O)c1cccnc1[C@@H](C)[C@H](C)C(=O)O[C@@H]([C@H](O)[C@@H]2OC(C)=O)[C@]4(C)O
inactive: [1] | [2] | [3] | [5]

Cc1cc(CS(=O)(=O)c2ccccc2)cc(OCc2ccc(CN3CCCC3CO)cc2)c1 (configuration not stated)
inactive: [1] | [2] | [3] | [4] | [6]

C#Cc1cccc(Nc2nc3cc(C(=O)O)ccc3c3cncnc23)c1
inactive: [1] | [2] | [3] | [4] | [6]

Oc1cccc(C2NC(=S)Nc3cccc(F)c32)c1 (configuration not stated)
inactive: [1] | [2] | [3] | [4] | [6]

O=C(/C=C/c1ccccc1O)O[C@@H]1O[C@H](CO)[C@@H](O)[C@H](O)[C@H]1O
inactive: [1] | [2] | [3] | [4] | [6]

CCN(c1cc(-c2ccc(CN3CCOCC3)cc2)cc(C(=O)NCc2c(C)cc(C)[nH]c2=O)c1C)C1CCOCC1
inactive: [1] | [2] | [3] | [4] | [6]

CC1(C)CCCC2(C)C1C(OC(=O)/C=C/C=C/C=O)C=C1COC(=O)C12O (configuration not stated)
inactive: [1] | [2] | [3] | [4] | [6]

COc1ccc2[nH]c(=O)c3c(c2c1)OC(C)(C)C=C3
inactive: [1] | [2] | [3] | [4] | [6]

NC(=O)CCCSc1nc(N)nc(-c2c(Cl)cc3c4c(cccc24)COC3)n1
inactive: [1] | [2] | [3] | [4] | [6]

C=C[C@@]1(C)CCC2C(=CCC3[C@]2(C)CCC[C@@]3(C)C(=O)O)C1 (some centres not stated)
inactive: [1] | [2] | [3] | [5]

Cc1nc(N2CCN(C(=O)c3ccco3)CC2)c2c3c(sc2n1)CCCC3
inactive: [1] | [2] | [3] | [4] | [6]

CC(O)(C(=O)O)C1CCC2(C)C1CCC1(C)C2CCC2C3(C)CCC(O)C(C)(COC4OC(CO)C(O)C(O)C4O)C3CCC21C (configuration not stated)
inactive: [1] | [2] | [3] | [4] | [6]

COc1cc(CCC2=NN=C(NC(=O)c3ccc(N4C[C@@H](C)N[C@@H](C)C4)cc3)C2)cc(OC)c1
inactive: [1] | [2] | [3] | [4] | [6]

CC(=O)C1(C)CCC2C3C=C(C)C4=CC(=O)CCC4(C)C3CCC21C (configuration not stated)
inactive: [1] | [2] | [3] | [4] | [6]

C/C(=C\Cc1c(O)c(Cl)c(C)c(C=O)c1O)CC/C=C(\C)[C@H]1CC(=O)C(C)(C)O1
inactive: [1] | [2] | [3] | [5]

CC[C@@H](C)Nc1cc(C(=O)NC2CC3CCC(C2)N3c2ccc(C(=O)C3CC3)cn2)c(C)cc1C(N)=O (some centres not stated)
inactive: [3] | [5]
active: [1] 16.3 µM | [2] 5.7 µM
